High-throughput results as filed in PubChem BioAssay.
PLCg1 inh = PLC-gamma1 enzyme inhibitors, primary screen, biochemical, fluorescence, purified enzyme | fluorogenic substrate | actives 0.84% (n = 370,000) | AID 720700, 2013 | inhibition, % at 12.2 µM; in the data active = inhibition above about 9.5%
CR mimetic SO = reduction of superoxide in aged yeast, primary screen, HTS. S. cerevisiae aged cells, superoxide DHE fluorescence; hits give low values. AID 2690, 2010. actives 0.18% (n = 330,000). superoxide response (% of plate mean), % at 10 µM;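 active = superoxide response under a set limit, about three screen SD below normal, cut at about 65% in these data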;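 also: yeast aged for seven days with compound at 30 °C before DHE staining; 100% = average MFI of all compound-treated wells on the plate with controls excluded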
AHR activator = AHR activators, primary screen, cell-based, luminescence, luciferase reporter, human | actives 2.5% (n = 320,000) | AID 2796, 2010 | AHR-responsive luciferase reporter cells | activation, % at 5 µM | Aryl hydrocarbon receptor (Homo sapiens), P35869; in the data active = activation above about 47%;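 also: 0% = vehicle wells and 100% = reference agonist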
Target sequence (P35869 whole entry, looked up): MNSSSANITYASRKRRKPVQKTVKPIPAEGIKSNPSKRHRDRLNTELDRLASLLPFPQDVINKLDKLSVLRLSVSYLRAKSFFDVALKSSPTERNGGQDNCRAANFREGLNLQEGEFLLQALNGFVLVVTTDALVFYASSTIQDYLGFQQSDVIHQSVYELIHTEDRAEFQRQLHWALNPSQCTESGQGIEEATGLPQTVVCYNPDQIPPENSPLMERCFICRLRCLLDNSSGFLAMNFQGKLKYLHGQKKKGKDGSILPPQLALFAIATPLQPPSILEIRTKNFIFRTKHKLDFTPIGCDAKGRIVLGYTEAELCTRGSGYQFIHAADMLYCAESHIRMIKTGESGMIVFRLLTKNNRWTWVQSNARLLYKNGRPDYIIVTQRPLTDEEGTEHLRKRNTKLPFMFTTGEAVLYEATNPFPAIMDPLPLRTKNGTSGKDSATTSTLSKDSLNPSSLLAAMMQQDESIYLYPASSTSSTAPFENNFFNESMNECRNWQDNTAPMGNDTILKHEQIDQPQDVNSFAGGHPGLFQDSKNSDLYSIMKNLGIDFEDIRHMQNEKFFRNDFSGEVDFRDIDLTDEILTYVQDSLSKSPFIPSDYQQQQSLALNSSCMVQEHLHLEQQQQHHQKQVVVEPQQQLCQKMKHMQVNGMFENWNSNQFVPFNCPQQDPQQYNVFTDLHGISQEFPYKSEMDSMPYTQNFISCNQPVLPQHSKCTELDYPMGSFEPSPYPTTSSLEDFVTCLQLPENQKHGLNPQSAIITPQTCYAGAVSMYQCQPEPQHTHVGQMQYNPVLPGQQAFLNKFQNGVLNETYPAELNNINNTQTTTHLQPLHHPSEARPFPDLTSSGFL
sPLA2-III inh = human group III sPLA2 inhibitors, primary screen, biochemical, QFRET, BODIPY PC-A2 liposome substrate; Group 3 secretory phospholipase A2 (Homo sapiens), Q9NZ20; QFRET BODIPY PC-A2 liposome hydrolysis, fluorescence; inhibition, % at 12.2 µM; actives 0.56% (n = 370,000); AID 743126, 2013;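 active = inhibition above mean plus 3 SD of compounds lying within the high and low control bounds, cut at about 19% in these data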;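 also: 0% = median of test compound wells and 100% = no enzyme DMSO wells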
PLC-beta3 inh = human PLC-beta3 inhibitors, primary screen, biochemical, fluorescence; Purified PLC-beta3, fluorogenic substrate; inhibition, % at 12.2 µM; actives 0.18% (n = 370,000); in the data active = inhibition above about 11%;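 also: 0% = median of compound wells on plate and 100% = full blocker control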
HIF act = HIF pathway transcriptional activators, primary screen, cell-based, U2OS HRE-luciferase, luminescence. activation, % at 7.5 µM (by protocol). U2OS HRE-luciferase reporter; normalized: DMSO 0%, desferrioxamine 100%. actives 0.32% (n = 300,000);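 active = mean activation of at least 10% of the iron chelator positive control signal, with at least half of replicates also reaching 10%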
An asterisk follows results filed as active; i = inactive; · = not tested or not shown. The list is not random: actives were taken first. Their share in the collection is about 3.9%.

SMILES	PLCg1 inh	CR mimetic SO	AHR activator	sPLA2-III inh	PLC-beta3 inh	HIF act
CC(=O)N/C(=N/c1nc(C)cc(C)n1)Nc1cc(C)cc(C)c1	2.2	80.4	58.4*	-0.6	-4.4	2.0
COc1cc2ccccc2cc1C(=O)NCc1ccncc1	-27.5	99.0	49.9*	7.8	-41.7	-0.4
CCC(=O)N/C(N)=N/c1nc(C)c2cc(C)c(C)cc2n1	0.2	120.1	50.4*	-5.3	-7.7	0.3
C=CCn1c(NC(=O)c2ccco2)nc2ccccc21	-6.8	89.9	68.0*	4.8	-17.5	-0.1
C=CCc1c(C)nc(C)nc1N/N=C/c1ccc(F)cc1	1.6	98.2	77.0*	-1.9	4.0	-0.2
O=C(Nc1ccccc1)Nc1nnc(-c2cccs2)s1	-2.1	101.5	114.9*	-6.6	-2.5	·
O=[N+]([O-])c1cc(Cl)ccc1N1CCCC1	-0.3	94.3	11.6	0.4	-1.0	0.1
O=C(N/N=C/c1c[nH]c2ccccc12)c1ccn(Cc2ccc(Cl)cc2Cl)n1	-5.1	111.0	50.2*	-6.7	-15.7	-0.7
CN(c1ccccc1C(=O)Nc1cccc([N+](=O)[O-])c1)S(=O)(=O)c1ccccc1	0.6	100.7	·	4.8	-0.7	0.3
CCn1c2ccccc2c2cc(NC(=O)Cc3ccc(S(=O)(=O)N4CCOCC4)s3)ccc21	0.5	105.0	51.4*	-9.0	-6.7	1.0
COc1ccc(C(=O)c2c(-c3cccc(C)c3)oc3ccc(N4CCOCC4)cc23)cn1	-72.1	98.6	24.8	8.2	-101.2	-0.8
Cc1ccccc1/C=N\NC(=O)c1csnn1	-0.8	110.4	50.7*	3.7	0.0	0.2
Cc1cccc(C)c1NC(=O)C1(C)CSCC(=O)N1CCOc1ccccc1 (stereo not given)	12.3*	·	·	13.1	11.1*	·
Cc1ccc(C(=O)NC(C)c2ccc(-n3ccnc3)cc2)c(C)c1 (stereo not given)	5.2	97.7	30.8	0.8	-2.0	0.6
N#C/C(=C(/O)C(Cl)(Cl)Cl)c1nc2ccccc2[nH]1	-10.4	117.3	52.8*	-4.7	-23.1	0.0
Cc1ccccc1N1CCN(S(=O)(=O)c2ccc3c(c2)n(C)c(=O)c(=O)n3C)CC1	0.6	·	·	-0.3	1.3	·
COc1ccc(C(=O)N(C)[C@H]2C[C@H]3c4[nH]c5c(-c6ccccc6)cccc5c4CCN3C(=O)[C@H]2[C@H](C)O)cc1	-9.2	·	·	2.2	-11.7	·
COc1ccc(-n2ccnc(SCC(=O)NCc3ccc(C)cc3)c2=O)cc1Cl	-22.3	96.1	-5.0	-0.6	-43.8	0.5
Cc1ccc(NC(=O)c2ccc3nc[nH]c3c2)c(O)c1	2.5	101.9	65.3*	-11.0	0.5	2.5
CC(=O)C1=C(C)NC(SCC(=O)c2ccc(Cl)cc2Cl)=C(C#N)C1c1ccco1 (stereo not given)	-65.7	121.2	106.6*	-0.6	-97.3	-0.6
O=C(NC1CC1)C1=C[C@@H](c2c[nH]c3ccccc23)C[C@@H](OCc2ccc(CO)cc2)O1	-22.6	96.8	76.2*	-4.2	-36.8	-0.1
CC(C)(C)c1ccc(S(=O)(=O)N2CCCC(C(=O)NCc3cccs3)C2)cc1 (stereo not given)	2.9	·	·	-3.4	1.4	·
CCCCn1c(-c2csc3c2CCC(C)C3)n[nH]c1=S (stereo not given)	-2.2	115.0	4.2	-6.6	-0.7	-0.9
CCn1c(O)c(/C=C2\C=Nc3ccccc32)sc1=Nc1ccc(C)cc1	2.2	91.5	-0.1	2.0	2.1	0.1
Cc1nn(CC(=O)O)c(C)c1C	2.8	101.6	-0.5	2.5	1.3	-0.6
SMILES	PLCg1 inh	CR mimetic SO	AHR activator	sPLA2-III inh	PLC-beta3 inh	HIF act
COc1ccc(NC(=O)CC2C(=O)Nc3ccccc3N2CC(=O)N2CCCC2)cc1 (stereo not given)	-28.1	99.9	73.5*	-11.5	-43.2	·
Cc1ccc2nc(SC(C)C(=O)Nc3cccc([N+](=O)[O-])c3)[nH]c2c1 (stereo not given)	0.1	110.3	66.4*	-15.4	0.7	0.5
CCN1CCN(C(=O)C2CC(=O)N(c3ccc(Cl)cc3)C2)CC1 (stereo not given)	4.4	102.3	-0.4	3.9	2.0	0.3
O=C(CS(=O)CC(=O)Nc1cccc2c1CCCC2)Nc1ccc(F)cc1 (stereo not given)	14.7*	89.0	0.3	-11.2	7.6	0.1
O=C(NC1CC1)C1=C[C@@H](c2ccccc2)C[C@@H](OCc2ccc(CO)cc2)O1	2.6	101.4	-0.5	-4.0	2.4	0.3
Nc1nc(SCC(=O)Nc2ncc(Cl)cc2Cl)n[nH]1	-2.0	75.3	1.1	-0.6	-8.0	·
O=C(NCCSc1c[nH]c2ccccc12)c1ccc(Br)o1	3.6	90.9	-1.4	-12.3	2.3	16.1*
Cc1noc(C(=O)N2CCN(c3ccc(F)cc3)CC2)c1Cl	1.9	94.0	47.7*	-6.1	2.4	-0.2
COc1ccccc1C(=O)NC(=O)COC(=O)c1cnc(C)cn1	-0.3	107.7	0.6	-5.8	-3.0	-1.8
CCc1ccc(C(=O)/C=C2\Sc3ccccc3NC2=O)cc1	0.6	108.9	15.1	41.0*	0.0	0.8
O=C(NNC(=O)c1ccccc1OCc1ccccc1)c1ccccc1F	2.5	94.3	53.3*	-1.5	-4.4	2.4
O=C(CN1CCN(S(=O)(=O)c2ccc(Br)cc2)CC1)Nc1ccc(F)cc1	0.1	106.7	5.1	-23.9	0.1	-0.4
CCC(CO)Nc1cccc2c1S(=O)(=O)N(Cc1cn(Cc3ccc(F)cc3)nn1)Cc1ccccc1O2 (stereo not given)	0.8	·	·	-17.4	0.9	·
Cc1ccc(CNC(=O)CCn2nc(-c3ccc(Cl)cc3)ccc2=O)cc1	0.8	106.0	0.4	2.7	-0.6	-0.9
Cc1ccc(Cl)cc1NC(=S)N/N=C/c1cccc2ccccc12	1.1	91.2	54.8*	-14.6	-8.9	0.1
COc1ccc(/C=N/NC(=O)c2cccc(Br)c2)cc1CSc1ccccn1	-6.4	115.8	56.0*	-0.2	-3.6	0.1
COc1ccc2c(c1)CN1C(=O)N(C3CCCC3)S(=O)(=O)CC21 (stereo not given)	-1.4	·	·	1.7	0.8	·
CCc1nc(-c2cc3ccc(C)cc3[nH]c2=O)no1	-22.4	76.0	1.3	-1.0	-30.4	2.6
CCn1c(SCc2nc3sc(C(=O)O)c(C)c3c(=O)[nH]2)nnc1-c1ccc(Cl)cc1	-3.9	92.4	-0.7	-4.0	-8.7	0.2
c1ccc(CN2CCN(c3nc4ccccc4n4cnnc34)CC2)cc1	-5.1	102.2	-7.8	-4.0	-8.4	-0.2
O=C1CCc2cc(S(=O)(=O)N3CCN(c4ccccc4Cl)CC3)ccc2N1	2.8	·	·	-5.2	-1.8	·
CCCNc1nc(Nc2ccc(C)c(Cl)c2)c2cnn(C)c2n1	-28.3	97.4	63.6*	-20.5	-57.4	0.3
COc1ccc(Cl)cc1Nc1cc(C)nc2nc(C)nn12	2.4	94.9	70.7*	1.3	-0.8	-0.1
